Test results taken from PubChem BioAssay (NCATS).
Values joined by “and” are separate entries in the source; they are usually repeats but may differ in a detail not shown here. Identical values can stand only once. Records with an inconclusive call do not appear. Active and inactive are the calls of the source. Unless noted, calls follow the shape of the dose curve; as a rule, active = well fitted curve in the direction sought with a large enough effect; inconclusive = small, poorly fitted or top-dose-only effect, or another doubt; inactive = no such curve, though single readings can be large; an effect the other way counts as inactive or inconclusive.

Assays:
[1] = qHTS assay for small molecule antagonists of peroxisome proliferator-activated receptor delta signaling (AID 588535); details: HEK293T PPARd-UAS-bla, beta-lactamase FRET ratio, 18 h; 460 nm channel;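 also: cells co-treated with a PPAR-delta agonist as stimulator during compound exposure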
In short: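 Cell-based beta-lactamase assay in antagonist mode: 4000 HEK293T PPAR-delta-UAS-bla cells per well, 5 hr preincubation then 18 hr compound incubation at 37 C. IC50 obtained by Hill equation fitting.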

[2] = biological target: Vitamin D3 receptor (Homo sapiens) (UniProt P11473); assay: qHTS assay for small molecule antagonists of vitamin D receptor signaling (AID 588541; calls by dose curve;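 also: receptor activated by calcitriol during compound treatment; % is scaled to controls: 0 for no effect and ±100 for the full control effect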); details: HEK293T VDR-UAS-bla, beta-lactamase ratio, antagonist mode; series mostly up to 76.7 µM
Vitamin D3 receptor (Homo sapiens), sequence (P11473 whole entry, looked up): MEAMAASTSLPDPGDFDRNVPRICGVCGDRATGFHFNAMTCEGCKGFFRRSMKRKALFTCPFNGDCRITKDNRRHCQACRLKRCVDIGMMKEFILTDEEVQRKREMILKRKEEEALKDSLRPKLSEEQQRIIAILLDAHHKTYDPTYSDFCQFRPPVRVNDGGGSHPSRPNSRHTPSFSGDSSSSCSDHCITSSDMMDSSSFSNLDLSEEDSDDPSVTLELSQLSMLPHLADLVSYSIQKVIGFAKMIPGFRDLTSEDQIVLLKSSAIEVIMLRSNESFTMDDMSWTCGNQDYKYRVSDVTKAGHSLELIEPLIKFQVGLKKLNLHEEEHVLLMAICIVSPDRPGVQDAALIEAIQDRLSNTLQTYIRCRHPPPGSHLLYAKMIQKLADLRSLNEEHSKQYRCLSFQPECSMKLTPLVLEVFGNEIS
In short: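 Antagonist-mode beta-lactamase reporter assay: HEK293T VDR-UAS-bla cells were exposed to titrated compound alongside 1-alpha,25-dihydroxyvitamin D3 at 3 nM final for 16 h. Values were normalized to the 50 nM agonist control and DMSO basal, with IC50 and efficacy from Hill equation fits.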

[3] = biological target: Vitamin D3 receptor (Homo sapiens) (UniProt P11473); assay: qHTS assay for small molecule agonists of vitamin D receptor signaling (AID 588543; calls by dose curve;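 also: 0% = DMSO basal and 100% = reference agonist control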); details: HEK293T VDR-UAS-bla, beta-lactamase ratio, 16 h; series mostly up to 76.8 µM
In short: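 β-lactamase reporter, VDR-UAS-bla HEK293T, agonist mode. Cells plated 5 h at 37 °C, compound titration 16 h at 37 °C, CCF4 dye 2 h RT, ratio 460/530 nm. Hill fit → EC50, efficacy vs 50 nM 1α,25-(OH)2D3.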

[4] = qHTS assay for small molecule agonists of retinoid X receptor alpha signaling (AID 588544; calls by dose curve;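 as to activation: 0% = DMSO basal wells and 100% = reference agonist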); details: HEK293T RXRa-UAS-bla, beta-lactamase reporter, 18 h; 530 nm emission
[5] = biological target: Retinoic acid receptor RXR-alpha (Homo sapiens) (UniProt P19793); assay: as above; details: HEK293T RXRa-UAS-bla, beta-lactamase reporter, 18 h; series mostly up to 76.7 µM
Retinoic acid receptor RXR-alpha (Homo sapiens), sequence (P19793 whole entry, looked up): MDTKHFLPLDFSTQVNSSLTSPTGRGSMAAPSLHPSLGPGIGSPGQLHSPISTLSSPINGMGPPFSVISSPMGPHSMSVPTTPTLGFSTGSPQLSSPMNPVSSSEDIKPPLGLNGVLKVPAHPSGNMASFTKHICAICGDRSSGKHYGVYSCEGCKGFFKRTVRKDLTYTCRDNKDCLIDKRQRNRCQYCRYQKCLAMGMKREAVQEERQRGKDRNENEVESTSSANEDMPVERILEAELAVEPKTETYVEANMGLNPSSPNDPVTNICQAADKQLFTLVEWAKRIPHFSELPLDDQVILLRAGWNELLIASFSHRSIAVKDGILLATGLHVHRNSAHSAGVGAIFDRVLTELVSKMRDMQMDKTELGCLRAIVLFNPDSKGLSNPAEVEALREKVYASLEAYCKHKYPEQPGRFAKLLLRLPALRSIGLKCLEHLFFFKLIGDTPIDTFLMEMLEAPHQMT

[6] = biological target: Thyroid hormone receptor beta (Homo sapiens) (UniProt P10828); assay: qHTS assay for small molecule agonists of thyroid hormone receptor beta signaling (AID 588545; calls by dose curve;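 also: 0% = DMSO only and 100% = 10 nM T3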); details: TR-UAS-bla GripTite HEK 293, beta-lactamase ratio, agonist mode, 18 h; series mostly up to 76.7 µM
Thyroid hormone receptor beta (Homo sapiens), sequence (P10828 whole entry, looked up): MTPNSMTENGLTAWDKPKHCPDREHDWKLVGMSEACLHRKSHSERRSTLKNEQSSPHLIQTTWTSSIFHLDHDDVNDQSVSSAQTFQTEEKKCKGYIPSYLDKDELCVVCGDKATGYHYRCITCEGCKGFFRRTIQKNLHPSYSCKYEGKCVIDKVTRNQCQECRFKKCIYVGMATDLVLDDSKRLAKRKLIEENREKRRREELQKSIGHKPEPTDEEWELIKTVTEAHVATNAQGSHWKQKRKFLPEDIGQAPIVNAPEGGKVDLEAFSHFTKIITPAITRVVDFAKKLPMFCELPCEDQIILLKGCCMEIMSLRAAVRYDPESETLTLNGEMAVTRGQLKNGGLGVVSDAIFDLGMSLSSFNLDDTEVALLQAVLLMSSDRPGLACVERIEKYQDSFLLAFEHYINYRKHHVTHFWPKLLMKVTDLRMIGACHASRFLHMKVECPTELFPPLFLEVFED
In short: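 TR-UAS-bla GripTite HEK 293 cells (2500/well, medium with 2% charcoal/dextran FBS) were treated in agonist mode for 18 h at 37 C, titrated. Beta-lactamase was read by CCF4 ratio after 2 h; normalized to 10 nM T3 (100%) and DMSO, Hill-fitted for EC50 and efficacy.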

[7] = qHTS assay for small molecule antagonists of retinoid X receptor alpha signaling (AID 588546; active = well fitted inhibition curve with a large enough effect in the signal ratio, with a control signal flat, not every such curve was filed as active; the % refers to the signal ratio;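 also: cells stimulated with 9-cis-retinoic acid as agonist; % is scaled to controls: 0 for no effect and ±100 for the full control effect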); details: HEK293T RXRa-UAS-bla, beta-lactamase ratio, antagonist mode; measured here: W530 green channel, cytotoxicity proxy
In short: (§1)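 Beta-lactamase reporter inhibition, read as CCF4 fluorescence ratio (ex 405, em 460/530 nm) after 2 h at RT. HEK293T UAS-bla cells, 2500/well, were stimulated with 9-cis-RA at 500 or 100 nM final alongside test compound for 18 h at 37 C.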

[8] = qHTS assay for environmental chemicals that activate the Aryl hydrocarbon Receptor (AhR) signaling pathway (AID 651777); details: 1A2-DRE human hepatoma cells, luciferase, 24 h; activation: stronger effect = higher value; also: % of control where 0% means no effect; nearly all actives have a fitted effect of over 15% in size
In short: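 Luminescence read-out: One-Glo added for 30 min at RT after 24 hr compound treatment (37 C, 5% CO2) of human hepatoma cells expressing a DRE/CYP1A2 promoter–luciferase reporter; increased signal indicates AhR activation.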

[9] = biological target: Peroxisome proliferator-activated receptor alpha (Homo sapiens) (UniProt Q07869); assay: qHTS assay for small molecule agonists of the peroxisome proliferator-activated receptor alpha (PPARalpha) signaling pathway (AID 651778); details: PathHunter PPARalpha complementation, chemiluminescence, 6 h; max response: stronger effect = higher value; also: % of control where 0% means no effect
Peroxisome proliferator-activated receptor alpha (Homo sapiens), sequence (Q07869 whole entry, looked up): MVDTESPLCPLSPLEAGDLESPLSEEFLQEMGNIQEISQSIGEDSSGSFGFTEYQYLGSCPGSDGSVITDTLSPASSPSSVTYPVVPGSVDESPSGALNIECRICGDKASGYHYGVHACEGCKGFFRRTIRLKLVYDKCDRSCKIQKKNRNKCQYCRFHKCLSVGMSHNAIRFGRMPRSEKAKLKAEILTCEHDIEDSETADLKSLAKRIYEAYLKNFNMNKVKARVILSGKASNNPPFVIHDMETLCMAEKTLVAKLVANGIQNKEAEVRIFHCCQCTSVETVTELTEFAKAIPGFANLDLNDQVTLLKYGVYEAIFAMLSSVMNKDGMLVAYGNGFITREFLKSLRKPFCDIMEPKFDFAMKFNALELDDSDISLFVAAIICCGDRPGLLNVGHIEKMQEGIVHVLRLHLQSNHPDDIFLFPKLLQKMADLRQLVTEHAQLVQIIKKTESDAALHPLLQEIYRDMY
In short: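 Chemiluminescence from complemented enzyme reported PPARalpha activation in cells after 6 hr of compound treatment at 37 C. The detection reagent was incubated for 60 min at room temperature, and compounds were scored as agonists.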

[10] = qHTS assay for small molecule agonists of the antioxidant response element (ARE) signaling pathway measured by Nrf2-dependant transcriptional activity (AID 720636; active = well fitted curve in the direction sought with a large enough effect in the repeat runs; an effect the other way counts as inactive or inconclusive;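 also: HepG2 cells with an ARE-driven luciferase reporter; % of control where 0% means no effect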); details: ARE-luc HepG2, Nrf2 luciferase reporter, 16 h; series mostly up to 92.4 µM
In short: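 HepG2 ARE-luc reporter line, 1% dialyzed FBS; 6 hr attachment at 37 C, compound pinned in, 16 hr at 37 C/5% CO2; ONE-Glo, 30 min RT, luminescence read.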

[11] = qHTS assay for small molecule agonists of the antioxidant response element (ARE) signaling pathway measured by Nrf2-dependant transcriptional activity - cell viability counter screen (AID 720653; active = well fitted curve in the direction sought with a large enough effect in the repeat runs; an effect the other way counts as inactive or inconclusive; also: % is scaled to controls: 0 for no effect and ±100 for the full control effect); details: ARE-bla HepG2 viability, CellTiter-Glo ATP luminescence, 16 h; max response: stronger effect = lower value
In short: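 Cytotoxicity counter screen: intracellular ATP quantified by CellTiter-Glo luminescence in the same ARE-bla HepG2 plates, after 16 h compound exposure and a 2 h beta-lactamase substrate step.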

[12] = qHTS assay for cell viability of HEK293 cells (AID 743288); details: ATP luminescence (CellTiter-Glo), 18 h; max response: stronger effect = lower value; also: % is scaled to controls: 0 for no effect and ±100 for the full control effect; nearly all actives have a fitted effect of over 50% in size
In short: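 Environmental chemicals tested in qHTS format against parental HEK293 cells; 18 h treatment, 37 C; read-out ATP luminescence (CellTiter-Glo), 30 min RT development.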

[13] = qHTS assay for cell viability of the p53RE-bla HCT-116 cell line (AID 743292); details: p53RE-bla HCT-116 viability, ATP luminescence, 16 h; series mostly up to 95 µM; also: % is scaled to controls: 0 for no effect and ±100 for the full control effect; nearly all actives have a fitted effect of over 55% in size
In short: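 Luminescent ATP quantitation (CellTiter-Glo) served as the viability read-out; reagent was added after 16 h compound exposure at 37 C and read after 30 min at room temperature. Cells: p53RE-bla HCT-116, 4,000 per well.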

[14] = biological target: Nuclear receptor subfamily 1 group I member 2 (Rattus norvegicus) (UniProt Q9R1A7); assay: qHTS assay for small molecule activators of the rat pregnane X receptor (rPXR) signaling pathway (AID 651751; call rule not given here; also: 0% is about no effect); details: rPXR reporter cells, luciferase (One-Glo), 24 h
Nuclear receptor subfamily 1 group I member 2 (Rattus norvegicus), sequence (Q9R1A7 whole entry, looked up): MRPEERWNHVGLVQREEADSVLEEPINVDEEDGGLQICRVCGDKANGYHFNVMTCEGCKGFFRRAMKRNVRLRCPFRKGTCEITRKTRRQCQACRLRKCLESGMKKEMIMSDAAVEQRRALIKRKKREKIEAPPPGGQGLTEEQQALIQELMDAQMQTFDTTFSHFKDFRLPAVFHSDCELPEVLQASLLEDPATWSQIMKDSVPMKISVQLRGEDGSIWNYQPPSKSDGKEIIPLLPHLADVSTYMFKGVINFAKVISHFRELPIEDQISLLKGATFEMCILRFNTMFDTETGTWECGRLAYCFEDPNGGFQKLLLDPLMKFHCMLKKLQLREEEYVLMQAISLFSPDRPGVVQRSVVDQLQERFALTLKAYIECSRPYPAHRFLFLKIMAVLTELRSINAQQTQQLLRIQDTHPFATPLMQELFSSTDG

[15] = qHTS assay for small molecule activators of the human pregnane X receptor (PXR) signaling pathway (AID 720659; call rule not given here; also: 0% is about no effect); details: DPX-2 HepG2 CYP3A4-luciferase, 24 h; series mostly up to 92.3 µM
[16] = biological target: Peroxisome proliferator-activated receptor gamma (Homo sapiens) (UniProt P37231); assay: qHTS assay for small molecule agonists of peroxisome proliferator-activated receptor gamma signaling (AID 588536; active = well fitted curve in the direction sought with a large enough effect in the signal ratio, with a control signal flat, not every such curve was filed as active; the % refers to the signal ratio;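 also: 0% = DMSO basal wells and 100% = rosiglitazone at 2 µM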); details: HEK293 PPARg-UAS-bla, beta-lactamase ratio, 16 h, percent of rosiglitazone response, DMSO as zero; series mostly up to 76.7 µM
Peroxisome proliferator-activated receptor gamma (Homo sapiens), sequence (P37231 whole entry, looked up): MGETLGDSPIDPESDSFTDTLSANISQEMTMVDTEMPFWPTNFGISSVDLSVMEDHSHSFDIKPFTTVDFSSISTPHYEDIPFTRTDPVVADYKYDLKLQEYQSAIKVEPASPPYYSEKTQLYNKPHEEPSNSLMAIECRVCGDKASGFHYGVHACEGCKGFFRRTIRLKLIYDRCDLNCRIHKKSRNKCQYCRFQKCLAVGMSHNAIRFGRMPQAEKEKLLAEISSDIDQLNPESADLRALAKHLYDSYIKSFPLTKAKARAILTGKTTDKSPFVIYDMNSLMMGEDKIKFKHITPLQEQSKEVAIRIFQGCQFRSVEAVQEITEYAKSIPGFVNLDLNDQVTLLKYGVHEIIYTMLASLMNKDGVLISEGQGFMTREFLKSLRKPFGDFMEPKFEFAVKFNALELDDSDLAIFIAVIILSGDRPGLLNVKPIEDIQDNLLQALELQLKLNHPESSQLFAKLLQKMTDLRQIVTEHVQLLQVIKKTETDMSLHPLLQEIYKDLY
In short: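 HEK293 UAS-bla reporter line, 1% charcoal/dextran FBS; titration, 16 h, 37 C; CCF4 loading 2 h RT; fluorescence 460/530 nm. Normalized to rosiglitazone 2 uM = 100%, DMSO = 0%.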

[17] = biological target: Retinoic acid receptor RXR-alpha (Homo sapiens) (UniProt P19793); assay: qHTS assay for small molecule antagonists of retinoid X receptor alpha signaling (AID 588546); details: HEK293T RXRa-UAS-bla, beta-lactamase ratio, antagonist mode;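 also: cells stimulated with 9-cis-retinoic acid as agonist; % is scaled to controls: 0 for no effect and ±100 for the full control effect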
In short: as §1

[18] = biological target: Glucocorticoid receptor (Homo sapiens) (UniProt P04150); assay: qHTS assay for small molecule agonists of glucocorticoid receptor signaling (AID 588532; active = well fitted curve in the direction sought with a large enough effect in the signal ratio, with a control signal flat; the % refers to the signal ratio;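 also: 100% = dexamethasone at 0.1 µM and 0% = DMSO only wells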); details: HeLa MMTV-bla, beta-lactamase ratio, agonist, 18 h; stronger effect = higher value; percent of dexamethasone control, DMSO zero
Glucocorticoid receptor (Homo sapiens), sequence (P04150 whole entry, looked up): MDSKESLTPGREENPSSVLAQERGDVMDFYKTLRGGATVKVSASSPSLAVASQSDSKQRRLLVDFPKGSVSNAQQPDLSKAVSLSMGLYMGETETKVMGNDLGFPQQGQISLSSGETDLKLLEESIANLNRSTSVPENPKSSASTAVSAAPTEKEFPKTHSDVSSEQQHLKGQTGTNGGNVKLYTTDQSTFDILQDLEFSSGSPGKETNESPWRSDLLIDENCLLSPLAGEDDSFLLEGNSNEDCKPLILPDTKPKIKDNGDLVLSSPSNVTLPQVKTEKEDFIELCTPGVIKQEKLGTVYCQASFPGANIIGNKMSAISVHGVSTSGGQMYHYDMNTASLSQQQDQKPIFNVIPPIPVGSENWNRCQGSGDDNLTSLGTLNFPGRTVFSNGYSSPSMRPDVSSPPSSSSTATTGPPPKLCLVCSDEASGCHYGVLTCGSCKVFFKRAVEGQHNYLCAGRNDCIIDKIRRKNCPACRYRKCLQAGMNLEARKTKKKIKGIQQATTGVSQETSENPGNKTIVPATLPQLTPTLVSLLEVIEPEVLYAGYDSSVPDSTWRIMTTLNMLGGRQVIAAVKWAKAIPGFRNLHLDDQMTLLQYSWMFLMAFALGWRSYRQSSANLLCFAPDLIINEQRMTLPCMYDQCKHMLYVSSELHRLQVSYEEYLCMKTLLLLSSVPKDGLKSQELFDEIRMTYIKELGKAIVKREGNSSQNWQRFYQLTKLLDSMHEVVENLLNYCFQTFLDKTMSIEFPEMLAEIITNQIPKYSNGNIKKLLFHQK
In short: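 Quantitative HTS using CellSensor MMTV-bla HeLa cells in charcoal/dextran-treated serum; compounds tested up to 92 uM. After 18 h at 37 C, CCF4 dye reported reporter induction.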

[19] = biological target: Peroxisome proliferator-activated receptor gamma (Homo sapiens) (UniProt P37231); assay: qHTS assay for small molecule antagonists of peroxisome proliferator-activated receptor gamma signaling (AID 588537; active = well fitted inhibition curve with a large enough effect in the signal ratio, with a control signal flat, not every such curve was filed as active; the % refers to the signal ratio;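 also: reporter cells co-stimulated with 50 nM rosiglitazone agonist during compound treatment; % of control where 0% means no effect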); details: HEK293 PPARg-UAS-bla, beta-lactamase ratio, antagonist mode; series mostly up to 76.8 µM
In short: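 Inhibitors of agonist-stimulated UAS-bla reporter activity were sought in HEK293 cells; rosiglitazone (50 nM) defined full signal and DMSO baseline. Curves fitted to Hill model gave IC50 and efficacy.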

[20] = qHTS assay for small molecule activators of the p53 signaling pathway (AID 651743; active = well fitted activation curve with a large enough effect in the signal ratio, not every such curve was filed as active; the % refers to the signal ratio; also: % of control where 0% means no effect); details: HCT-116 p53RE-bla, beta-lactamase FRET ratio, 16 h; activation: stronger effect = higher value
In short: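 Screen for p53 pathway agonists uses stably transfected p53RE-bla HCT-116 cells, 4,000 per well, treated 16 h at 37 C with compounds in DMSO.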

Compound | max response [1] [%] | Potency [2] | outcome [3] | max response [4] [%] | Potency [5] | Potency [6] | max response [7] [%] | activation [8] | max response [9] | Potency [10] | max response [11] | max response [12] | Potency [13] | max response [14] | outcome [15] | outcome [16] | max response [17] | activation [18] | Potency [19] | activation [20]
CS(=O)(=O)c1ccc(Cl)cc1 | 15.6 | inactive | inactive | 0.314 | inactive | inactive | -4.7 | 0.81% (inactive) | -0.188% (inactive) | inactive | 0.283% (inactive) | -17.3% (inactive) | inactive | 3.76% (inactive) | inactive | – | – | – | – | –
O=c1oc(=O)c2cc3c(=O)oc(=O)c3cc12 | 11 | inactive | inactive | -7.31 | inactive | inactive | 2.24 | 0.0535% (inactive) | -1.48% (inactive) | inactive | -10.8% (inactive) | -11.4% (inactive) | inactive | -1.16% (inactive) | inactive | inactive | -12.6% (inactive) | – | – | –
CCCCC(CC)COC(=O)CS (stereo not given) | – | inactive | inactive | -9.7 | inactive | inactive | -9.5 | – | -1.44% (inactive) | inactive | 1.32% (inactive) | -2.56% (inactive) | inactive | 0.0458% (inactive) | inactive | – | 2.49% (inactive) | 8.21% (inactive) | – | –
S=C([S-])NCCNC(=S)[S-].[Mn+2] | – | – | inactive | – | – | inactive | – | 2.64% (inactive) and 10.8% (inactive) | -2% (inactive) and -3.91% (inactive) | – | -8.97% (inactive) and -21.3% (inactive) | -16.3% (inactive) | inactive | -0.103% (inactive) and -4.92% (inactive) | – | inactive | – | – | inactive | –
CCCCCOC(=O)COc1cc(N2C(=O)C3=C(CCCC3)C2=O)c(F)cc1Cl | – | inactive | inactive | – | – | inactive | – | 0.703% (inactive) | 1.28% (inactive) | – | 8.37% (inactive) | 4.43% (inactive) | – | 4.68% (inactive) | inactive | – | – | 3.85% (inactive) | – | –
CCCCCCC(C)OC(=O)COc1nc(F)c(Cl)c(N)c1Cl (stereo not given) | – | – | inactive | – | – | – | – | – | 25.7% (inactive) | inactive | 17% (inactive) | -29.6% (inactive) | – | – | – | – | – | – | – | -6.58% (inactive)
C=C(C)C(=O)OCCC[Si](Cl)(Cl)Cl | 8.96 | inactive | – | -12.2 | inactive | – | -12.6 | -0.113% (inactive) | 0.0328% (inactive) | inactive | -17.2% (inactive) | -10.2% (inactive) | inactive | 1.99% (inactive) | inactive | inactive | 9.64% (inactive) | – | inactive | -1.03% (inactive)
